TRHR ag: qHTS for Small Molecule Agonists and Allosteric Enhancers of Human TRH Receptor: Primary Screen for Agonists; TRHR cells, calcium flux fluo-8, FDSS agonist mode; 0.18% of 360,000 active; AID 493084, 2011; Thyrotropin-releasing hormone receptor (Homo sapiens), P34981; activation, % at 2 µM; in the data active means activation above about 30%; further: 0% is about no effect
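TRHR-expressing cells loaded with fluo-8 calcium dye; 23 nL library compound pin-transferred, kinetic FDSS fluorescence (Ex 480/Em 530) recorded about 180 s for agonist-induced calcium release, before a 10 nM TRH EC20 addition for potentiator mode.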
MBNL1-CUG inh: qHTS Assay for Inhibitors of MBNL1-poly(CUG) RNA binding. Muscleblind-like protein 1 (Homo sapiens), Q9NR56. TR-FRET MBNL1-His/biotin-(CUG)12 binding, 665/545 ratio. Potency, µM (highest dose often 57.5 µM), without a hit: at the highest dose activity change, negative = inhibition, usual class: inhibitors. 0.036% of 280,000 active. AID 2675, 2010; active means well fitted inhibition curve with a large enough effect in the signal ratio, with a control signal flat, not every such curve was filed as active; inconclusive means small, poorly fitted or top-dose-only effect, or effect the other way, or a change in a side signal; inactive means no such curve, though single readings can be large or run the other way; the % refers to the signal ratio; further: potency means the concentration at half of the fitted maximal effect; on the % scale 0 is the no-effect control and ±100 the full control effect
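Ratiometric TR-FRET (665 over 545 nm, excitation 340 nm) tracks disruption of MBNL1-His/biotin-(CUG)12 complex after 60 min at room temperature, with compounds at 92 nM to 58 uM final.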
IL2 activator: qHTS of IL-2 Activators | 0.065% of 360,000 active | IL-2 activation reporter assay, cell-based qHTS; stimulated with anti-CD3/CD4/CD28 beads; in transgenic mouse T cells | activation, % (series mostly up to about 46 µM); in the data active means activation above about 50%; inconclusive means mostly about 30% to 49%; further: 0% is about no effect
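Readout is EGFP and DsRed signal by fluorescent plate cytometry after 18 h at 37 degrees C. Transgenic mouse T cells (750/well) received compound for 60 min before bead stimulation (anti-CD3, anti-CD4, anti-CD28); memory T cells served as non-tolerant control.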
CBFb RUNX1 block: qHTS Assay for Compounds Blocking the Interaction Between CBF-beta and RUNX1 for the Treatment of Acute Myeloid Leukemia. Runt-related transcription factor 1 (Homo sapiens) + Core-binding factor subunit beta …. Potency, µM (series often up to 59.8 µM), for the others: top-dose activity, negative = inhibition, usual class: inhibitors. 230,000 tested, under 10 active. AlphaScreen CBFb-His/RUNX1-biotin binding, biochemical. AID 1477, 2009; further: % of control where 0% means no effect
Target sequence (Q01196 whole entry, looked up): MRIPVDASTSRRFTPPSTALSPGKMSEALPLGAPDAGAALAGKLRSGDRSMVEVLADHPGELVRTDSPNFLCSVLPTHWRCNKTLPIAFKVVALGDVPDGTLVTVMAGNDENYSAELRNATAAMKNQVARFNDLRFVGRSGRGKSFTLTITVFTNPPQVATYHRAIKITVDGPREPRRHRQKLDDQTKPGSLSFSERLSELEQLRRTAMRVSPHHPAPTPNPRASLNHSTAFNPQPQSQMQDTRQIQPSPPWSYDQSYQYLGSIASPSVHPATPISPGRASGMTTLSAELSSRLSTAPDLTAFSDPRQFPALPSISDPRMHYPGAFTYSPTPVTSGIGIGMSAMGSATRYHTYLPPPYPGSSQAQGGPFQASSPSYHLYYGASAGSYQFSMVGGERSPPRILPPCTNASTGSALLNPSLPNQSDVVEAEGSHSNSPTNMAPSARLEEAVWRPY
Target sequence (Q13951 whole entry, looked up): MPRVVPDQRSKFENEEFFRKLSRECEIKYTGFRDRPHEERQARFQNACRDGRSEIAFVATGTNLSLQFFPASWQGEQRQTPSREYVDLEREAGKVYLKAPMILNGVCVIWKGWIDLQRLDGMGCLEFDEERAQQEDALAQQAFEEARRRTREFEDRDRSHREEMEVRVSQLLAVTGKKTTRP
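Compounds were screened at multiple concentrations against a preformed CBF-beta(His)/RUNX1(biotin) complex (30 nM of each) for 15 min at room temperature, followed by 90 min with nickel and streptavidin beads and AlphaScreen reading.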
Epigenetic derep: Quantitative High-Throughput Screen for Regulators of Epigenetic Control. 0.2% of 280,000 active. Potency, µM (titrated, usually from 53.9 µM), for the others: top-dose GFP activation, actives largely listed as activators. murine LDR cells, GFP reporter derepression, 30 h; further: potency means the concentration at half of the fitted maximal effect; % of control where 0% means no effect; nearly all actives have a fitted effect of over 60% in size
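Murine LDR cells carrying a silenced, genomically integrated CMV-driven GFP reporter were exposed to compound for 30 hours at 37 C. After PBS washes, GFP-positive cells (20–120 um objects) were counted by laser-scanning microplate cytometry.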
TRHR PAM: qHTS for Small Molecule Agonists and Allosteric Enhancers of Human TRH Receptor: Primary Screen for Enhancers | TRHR cells, fluo-8 calcium fluorescence, EC20 TRH enhancement | 0.66% of 360,000 active | Thyrotropin-releasing hormone receptor (Homo sapiens), P34981 | enhancement, % at 2 µM; in the data active means enhancement above about 30%; further: 0% is about no effect
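TRHR-expressing cells loaded with fluo-8 calcium dye were read kinetically (ex 480/em 530) during compound addition, then stimulated with an EC20 of TRH (10 nM final). Enhancement of the Gq-mediated intracellular calcium response was scored.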
* hit, by the source's call; ? = inconclusive; . = not tested or not shown; ! = not confirmed by another sample; [ ] = dose if it differs, or a comment. Rows were chosen to be rich in hits. Some 0.88% of all compounds tested hit in one or more screens of this group. Unless noted, the call rests on the fitted dose curve; in most records, active means well fitted curve in the direction sought with a large enough effect; inconclusive means small, poorly fitted or top-dose-only effect, or another doubt; inactive means no such curve, though single readings can be large; an effect the other way counts as inactive or inconclusive.

SMILES | TRHR ag | MBNL1-CUG inh | IL2 activator | CBFb RUNX1 block | Epigenetic derep | TRHR PAM
CN(C)/C=N/c1nc2nccc(-c3cccnc3)n2n1 | 0 | 34% | -1 | -1% | 1% | -2
COC(=O)CCCCC1SCC2NC(=O)NC21O (stereo unspecified) | 0 | 0.71µM* | 0 | . | -4% | -1
COc1cccc(N/C(N)=N/c2nc(C(F)(F)F)cc(=O)[nH]2)c1 | 1 | ? | 0 | -4% | 0% | 31*
CCn1cnc2scc(-c3ccc(OC)cc3)c2c1=O | 0 | 4% | 0 | . | . | 21
Cc1c(O)c2ccccc2oc1=O | 0 | -10% | 4 | 13% | 0% | 39*
CCCN1CCC(NC(=O)Nc2cc(Cl)ccc2OC)CC1 | 1 | -3% | 1 | -5% | 1% | -2
COc1ccc(/C=C(\C#N)c2nc(-c3cc4c(ccc5ccccc54)oc3=O)cs2)cc1O | 5 | . | . | . | 13µM* | -1
CN(C)CCNS(=O)(=O)c1ccc2c3c(cccc13)C(=O)N2 | 1 | ? | 1 | . | . | 40*
O=C(NC1CCCC1)C(c1ccncc1)N(C(=O)c1csnn1)c1ccccc1F (stereo unspecified) | 0 | 6% | -2 | . | . | 28
COc1ccc(OCC(=O)N/N=C2/C=C(C)CC2)cc1 | 0 | 9% | 5 | -9% | -2% | 33*
O=C1CCN2C=Nc3cccc4ccc1c2c34 | 136* | ? | 18 | 4% | 1% | 5
O=C(CSc1nnc(-c2cccc(Br)c2)o1)N1CCOCC1 | -1 | -1% | 0 | . | . | 31*
COc1cc(OC)cc(-c2c(-c3cccs3)c3cc(-c4ccc5[nH]ccc5c4)ccc3n2C)c1 | 1 | . | -1 | . | . | 40*
Cc1cc(=O)n(CC(=O)N2CCN(c3ccccc3F)CC2)c2c1c(C)nn2C | 0 | . | . | . | 1% | -4
NC(=O)c1ccc(S(=O)(=O)N2CCSCC2)cc1 | 0 | -1% | -3 | . | . | -3
C=CCN1CN(Cc2ccco2)CNC1=S | 1 | -3% | -3 | 5% | 2% | -2
CC(NCc1ccccc1)C1COc2ccccc2O1 (stereo unspecified) | 0 | -3% | -3 | -3% | 1% | 31*
CCC(C)NC(=O)CSc1nc(-c2ccc(F)cc2)cc(C(F)(F)F)n1 (stereo unspecified) | -1 | . | . | . | 0% | 10
COc1ccc(C(C)=O)cc1COc1ccccc1[N+](=O)[O-] | -1 | 1% | -2 | 1% | 0% | -1
CCC(C)NC(=O)CN1C(=O)COc2ccc(S(=O)(=O)N3CCOCC3)cc21 (stereo unspecified) | 1 | 0% | 0 | . | -1% | 30*!
CCOC(=O)c1ccc(NC(=O)CSc2nc(-c3cccs3)cc(C(F)(F)F)c2C#N)cc1 | 16 | . | . | . | 10µM* | -4
N#CC(C(=O)NCc1ccccc1)c1nc2ccccc2nc1N1CCCC1 (stereo unspecified) | 2 | 20% | 153* | 0% | ? | 0
O=S(=O)(c1ccc2c(c1)OCCO2)N1CCN(S(=O)(=O)c2cccc[n+]2[O-])CC1 | -1 | . | . | . | . | -3
COc1ccccc1NS(=O)(=O)c1cc([N+](=O)[O-])ccc1N/N=C/c1sc(N2CCOCC2)nc1-c1ccccc1 | 9 | 13% | 4 | -13% | 2.8µM* | 2
Cc1ccc(C(=O)N/C(=C\c2ccc(Cl)cc2)C(=O)NC2CCCCC2)cc1 | 0 | . | . | . | 8% | -7
SMILES | TRHR ag | MBNL1-CUG inh | IL2 activator | CBFb RUNX1 block | Epigenetic derep | TRHR PAM
Cc1ccccc1CN1C(=O)c2ccccc2Sc2ccc(C(=O)NC(C)c3ccccc3)cc21 (stereo unspecified) | 1 | . | . | . | -1% | 4
COc1ccccc1Cc1nc2ccccc2nc1SCC(=O)NCc1ccc(C)cc1 | -1 | . | . | . | 6% | 2
CCN(CC)CCN(C(=O)c1ccc(C(=O)OC)cc1)c1nc2ccc(Cl)cc2s1 | 0 | . | . | . | 0% | -2
COc1ccc(NC(=O)c2cccc(N3CCCS3(=O)=O)c2)cc1 | 0 | . | . | . | -3% | 4
CCOc1cc(C(=O)Nc2ccc3oc(-c4ccc(CC)cc4)nc3c2)cc(OCC)c1OCC | 1 | . | . | . | -1% | 36*
COc1cccc(NC(=O)CNS(=O)(=O)c2ccc(Cl)cc2)c1 | 0 | 3% | 1 | -1% | -2% | -7
Cc1cc2[nH]c3c(=O)n(Cc4ccccc4F)ncc3c2s1 | 0 | . | . | . | . | -6
Cc1cc(C(=O)CSc2nncs2)c(C)n1Cc1ccco1 | 0 | -2% | 0 | -3% | 4% | 1
COc1ccc(Cl)cc1NC(=O)N1CCN(C2CCCCC2)CC1 | 1 | -1% | -1 | -1% | 0% | 36*
Cc1cc2oc(=O)cc(CN3CCC(C)CC3)c2cc1Cl | 0 | 5% | -2 | -3% | 0% | 30*
COc1ccc(C(=O)NCCc2csc(-c3ccc(Cl)cc3)n2)c(OC)c1 | 1 | . | . | . | -2% | 36*
COc1cc(OC)cc(C(=O)Nc2ccc(Nc3ccccc3)cc2)c1 | 0 | 0% | 1 | . | . | 6
CCc1ccc(CNC(=O)CN2C(=O)C3CCCCN3c3ccc(C(=O)N4CCCC4)cc32)cc1 (stereo unspecified) | -1 | . | . | . | -2% | -8
Cc1ccc(NC(=S)Nc2cccc(S(=O)(=O)Nc3c(C)n(C)n(-c4ccccc4)c3=O)c2)cc1 | 0 | -3% | 0 | 9% | -3% | 32*
Cc1cccc(OCC(=O)Nc2ccc(-c3nc4ccccc4o3)cc2)c1C | 3 | . | . | . | ? | 31*
CN1CCc2c(sc3c2C(=O)NC(c2ccc(OC(=O)c4ccc(C(C)(C)C)cc4)cc2)N3)C1 (stereo unspecified) | 121* | . | . | . | ? | 9
O=c1oc2c(O)cccc2cc1-c1nc2ccccc2[nH]1 | 199* | ? | -1 | . | . | 48*
